Among all 220,000 compounds or so, about 910 (0.41%) were called active. What follows is part of a selection rich in actives, with near analogues and random picks from the rest. Potency and affinity values are given separately. Unmarked numbers belong to inactive results.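 How the source made its calls: active means primary inhibition above the hit cutoff, then over 50% inhibition at one or more dose response concentrations (cut at about 23% in these data, passing the limit was not always enough); inconclusive means conflicting primary data, or primary hits not chosen for dose response; inactive means low primary inhibition, or under 50% at every dose.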
target: Aminopeptidase N (Plasmodium falciparum (isolate 3D7)) (UniProt O96935); experiment: malaria alanyl aminopeptidase activity blockers – biochemical, fluorogenic H-Leu-NHMec substrate, 1536-well (AID 1445); conditions: recombinant M1AAP, H-Leu-NHMec fluorogenic kinetic assay; at 30 µM, stronger effect = higher value unless noted;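 further: plate controls were DMSO full reaction for no effect and no enzyme background for full effect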
Sequence (O96935 whole entry, looked up): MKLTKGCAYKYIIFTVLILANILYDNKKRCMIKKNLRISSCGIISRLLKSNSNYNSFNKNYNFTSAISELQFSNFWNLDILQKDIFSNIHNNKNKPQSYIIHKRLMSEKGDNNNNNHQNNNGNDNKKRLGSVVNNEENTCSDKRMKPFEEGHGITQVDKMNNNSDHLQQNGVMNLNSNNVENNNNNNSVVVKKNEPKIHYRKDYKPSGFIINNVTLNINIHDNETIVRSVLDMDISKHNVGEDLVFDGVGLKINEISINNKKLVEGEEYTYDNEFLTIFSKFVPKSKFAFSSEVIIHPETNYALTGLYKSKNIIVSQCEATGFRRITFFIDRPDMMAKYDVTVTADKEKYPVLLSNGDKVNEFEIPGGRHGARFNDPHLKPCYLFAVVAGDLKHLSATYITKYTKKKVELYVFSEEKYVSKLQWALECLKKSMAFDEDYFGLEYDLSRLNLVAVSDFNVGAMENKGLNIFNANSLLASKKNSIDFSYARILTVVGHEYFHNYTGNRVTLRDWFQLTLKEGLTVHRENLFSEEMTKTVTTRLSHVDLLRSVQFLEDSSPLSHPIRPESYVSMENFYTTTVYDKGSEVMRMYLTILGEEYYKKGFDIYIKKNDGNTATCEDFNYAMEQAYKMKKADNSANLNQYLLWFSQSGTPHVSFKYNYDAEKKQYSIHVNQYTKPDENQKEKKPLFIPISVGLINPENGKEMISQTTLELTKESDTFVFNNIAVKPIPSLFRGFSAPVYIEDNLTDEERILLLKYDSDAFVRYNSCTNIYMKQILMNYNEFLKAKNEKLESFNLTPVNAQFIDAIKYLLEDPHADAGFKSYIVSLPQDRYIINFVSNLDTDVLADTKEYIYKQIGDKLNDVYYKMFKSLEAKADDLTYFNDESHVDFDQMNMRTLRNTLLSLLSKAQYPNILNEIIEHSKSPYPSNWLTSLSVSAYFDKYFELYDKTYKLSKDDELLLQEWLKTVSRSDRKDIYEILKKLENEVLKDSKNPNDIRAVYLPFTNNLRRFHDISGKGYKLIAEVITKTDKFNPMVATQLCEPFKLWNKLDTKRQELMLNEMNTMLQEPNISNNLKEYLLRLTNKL

| Compound | inhibition |
| --- | --- |
| COc1c(C)cc(C(=O)C2CCCN(C(=O)c3cccc(F)c3)C2)cc1C (stereo unspecified) | 0.9% |
| Cc1ccc(S(=O)(=O)N2CCCC2C(=O)Nc2ccc(O)cc2)cc1 (stereo unspecified) | 7.62% |
| CCN(CC)S(=O)(=O)c1ccc2c(c1)nc(CCC(=O)OCC(=O)Nc1cc(Cl)cc(Cl)c1)n2C | 0.35% |
| Cc1nc(-c2ccccc2O)n(-c2ccccc2)n1 | 14.8% |
| O=C(N1CCOCC1)N1CCC(NC(=O)C23CC4CC(CC(C4)C2)C3)CC1 | -1.68% |
| CC1=NN(c2ccccc2)C(=O)C1C=Nc1ccc(N(C)C)cc1 (stereo unspecified) | 12.8% |
| Cc1ccc(OCc2ccc(C(=O)Nc3nc4ccccc4n3Cc3ccccc3)o2)c([N+](=O)[O-])c1 | 4.13% |
| COc1ccccc1NS(=O)(=O)c1ccc(Cl)c(NC(=O)CN2C(=O)c3ccccc3C2=O)c1 | 11.8% |
| O=C(O)c1ccc(-c2nc(-c3ccccc3)c(-c3ccccc3)[nH]2)cc1 | 23.1% |
| CCOC(=O)C1CCCN(CC(=O)/C=C2/N(C)c3ccccc3C2(C)C)C1 (stereo unspecified) | 9.72% |
| COC(=O)C1=C(C(=O)OC)[C@@H]2N(Cc3ccccc3)c3ccccc3[C@@]23C[C@@H](C(=O)OC)N=C3N1 | 7.23% |
| COc1ccccc1NC(=O)Cn1nc(Cc2cccnc2)c2ccccc2c1=O | 4.36% |
| COc1ccc2cc3cc(C(=O)NCCN4CCN(c5ccccc5F)CC4)oc3nc2c1 | -0.03% |
| COc1ccc(-n2cnnc2SCC(=O)Nc2cc(S(=O)(=O)N3CCCCC3)ccc2C)cc1 | 3.33% |
| COc1ccc(NC(=O)Nc2ccc(OCC(=O)N3CCOCC3)cc2)cc1OC | 0.44% |
| CCOc1ccc(C(=O)N/N=C/c2ccc(-c3ccc(S(=O)(=O)Nc4ncccn4)cc3)o2)cc1 | 55.9% (active) |
| CC12CC(NC(=O)N1Cc1ccccc1)c1ccccc1O2 (stereo unspecified) | 25.3% (active) |
| COc1ccccc1N1CCN(C(=O)c2ccc3nc[nH]c3c2)CC1 | 4.75% |
| CCOC(=O)CSc1nnc(Cc2ccccc2)n1CC1CCCO1 (stereo unspecified) | 4.73% |
| CCc1cc2c(=O)c(-c3nc4ccccc4n3C)c(C)oc2c(CN(CC)CC)c1O | 6.03% |
| COc1cc(-c2cc(=O)c3c(O)cc(O)cc3o2)ccc1O | 12.4% |
| O=C(CCCO)CCCCCCCCC[C@H]1N[C@H](CO)[C@@H](O)[C@@H]1O | 7.45% |
| COc1cc(/C=C2\SC(=Nc3ccccc3)N(CCc3c[nH]c4ccccc34)C2=O)ccc1OC(C)C(=O)O (stereo unspecified) | 16.3% |

| Compound | inhibition |
| --- | --- |
| COc1ccc(N(C)C(=S)Nc2ccc3nc(C)c(C)nc3c2)cc1 | 0.41% |
| CCOc1ccccc1Nc1nnc(SCC(=O)Nc2ccc3[nH]c(=O)[nH]c3c2)s1 | 1.06% |
| COc1cc2c(cc1OC)-c1cc(Nc3ccccc3)nc(=O)n1CC2 | 11.4% |
| Cc1ccccc1CSc1nn2c(=O)c(C)nnc2s1 | 1.72% |
| CCOC(=O)CSCc1nc(-c2ccc(Cl)cc2)oc1C | -0.93% |
| CCOc1ccccc1NC(=O)Nc1cnccn1 | 8.05% |
| Cc1cc2nc3c(nc2cc1C)C(O)=C3O | 20.8% |
| Cc1csc(Nc2ccccc2)[n+]1C | -12.3% |
| CCOC(=O)N1CCC(NC(=O)C2=CCN(S(=O)(=O)c3ccc(F)cc3)CC2)CC1 | -3% |
| Cc1c(C(c2ccccc2O)c2c(C)n(C)n(-c3ccccc3)c2=O)c(=O)n(-c2ccccc2)n1C | -0.33% |
| Fc1cccc(/C=N/Nc2ncnc3nc[nH]c23)c1 | 17.8% |
| CCCS(=O)(=O)N1CCC(C(=O)c2cccc(C(F)(F)F)c2)CC1 | 23.4% (active) |
| CC(=O)Nc1ccc(NC(C)=O)s1 | 2.97% |
| Cc1cc(C)c2[nH]c(=O)c(C(c3nnnn3C(C)(C)C)N(Cc3ccco3)CC3CCCO3)cc2c1 (stereo unspecified) | 11.4% |
| CC(/C=C1\SC(=S)N(NC(=O)c2cccc(O)c2)C1=O)=C\c1ccccc1 | -3.91% |
| CC1CCC(NC(=O)C2CCN(S(=O)(=O)c3ccc4nc5c(c(C(=O)O)c4c3)CC(C)CC5)CC2)CC1 (stereo unspecified) | 7.59% |
| CCc1nnc(NC(=O)c2ccc3ccccc3n2)s1 | 18.2% |
| C=CCn1c(-c2ccccc2[N+](=O)[O-])n[nH]c1=S | -1.25% |
| COC(=O)c1ccc(COc2ccc(/C=C(\C#N)c3nc4ccccc4[nH]3)cc2OC)o1 | 12.6% |
| O=S(=O)(Nc1ncnc2sc3c(c12)CCC3)c1cc(F)ccc1F | 11.3% |
| O=C(O)CC(c1ccc(Cl)cc1)n1cccc1 (stereo unspecified) | 8.45% |
| COc1ccc(Cc2nnc(SCC(=O)NC3CCCCC3)n2C)cc1 | 24.3% (active) |
| CC(=O)N1CCN(C(C)=O)C1c1ccccc1 | 4.82% |

| Compound | inhibition |
| --- | --- |
| Nc1nonc1C(=O)N/N=C/c1ccc(-c2cccc([N+](=O)[O-])c2)o1 | 7.55% |
| O=C(NCC(c1cccs1)N1CCOCC1)c1ccc(Cl)s1 (stereo unspecified) | 7.44% |
| C[C@H](NC(=O)c1nc[nH]c1C(=O)N[C@@H](Cc1ccccc1)C(=O)OC(C)(C)C)c1ccccc1 | -12.4% |
| C/C=C\C(=O)Nc1cccc(C2=NOC3(C2)C[C@@H](C(N)=O)N(C(=O)c2ccccc2)C3)c1 (stereo partly specified) | 7.63% |
| CCc1ccc(C(=O)CN2C(=O)NC(C)(CCc3ccccc3)C2=O)cc1 (stereo unspecified) | 0.01% |
| CCOC(=O)c1sc2nc3c(SCC(=O)O)cc(C(=O)c4ccccc4O)cn3c(=O)c2c1C | 9.02% |
| CCCNC(=O)c1ccc2c(=O)n3c(-c4ccc(C)cc4)csc3nc2c1 | 10% |
| O=C(NCc1cccs1)C1CCCN1S(=O)(=O)c1ccccc1F (stereo unspecified) | 2.94% |
| Cc1cc2cc(C(c3nnnn3Cc3ccco3)N3CCCCC3)c(=O)[nH]c2cc1C (stereo unspecified) | 26.8% (active) |
| CCCCc1cc(=O)oc2cc(OCc3cc(OC)c(OC)c(OC)c3)c(Cl)cc12 | -3.71% |
| Cc1c(C(=O)NCC(C)C)sc2nc(-c3ccc(F)cc3)cn12 | -1.14% |
| CC(C)Nc1nc(NNc2nc(Cl)nc(NC(C)(C)C)n2)nc(NC(C)C)n1 | -3.65% |
| Cc1ccc(C(=O)NC(=S)Nc2ccc(CN3CCCCC3)cc2)c(C)c1 | 5.24% |
| O=C(NCc1cccs1)c1nc2c(nnn2Cc2ccc(F)cc2)c(=O)[nH]1 | 2.78% |
| N#Cc1c(N)sc2c1CCCCCC2 | 7.78% |
| Cc1ccc(S(=O)(=O)Nc2cc(-c3ccc(Cl)cc3)nn2C)cc1 | 4.66% |
| CCN1CCN(C(=O)CSCc2nc(-c3ccc(OC)c(OC)c3)oc2C)CC1 | 1.5% |
| Cc1nc2sc3c(c2c(=O)n1/N=C/c1cccnc1)CCCC3 | 2.58% |
| Cc1ccc(NCN2C(=O)C3CC=CCC3C2=O)cc1 (stereo unspecified) | 2.04% |
| Cn1c(CNc2ccccc2O)nc2ccccc21 | 25% (active) |
| COc1ccccc1N1C(=O)c2ccc(C(=O)Nc3nccs3)cc2C1=O | 7.44% |
| O=c1c2ccccc2nc2n1CC/C2=C\c1ccccc1[N+](=O)[O-] | 1.69% |
| CC(=O)Nc1cccc(NS(=O)(=O)c2ccccc2[N+](=O)[O-])c1 | -4.08% |

| Compound | inhibition |
| --- | --- |
| CC(=C\c1ccccc1)/C=C1/SC(=S)N(C(C(=O)O)C(C)C)C1=O (stereo unspecified) | 8.4% |
| Cc1ccc(C2C=C(c3ccccc3)Nc3nc(N4C(=O)CCC4=O)nn32)cc1 (stereo unspecified) | 4.75% |
| CCCCn1c(NC(=O)c2ccccc2)c(C#N)c2nc3ccccc3nc21 | 2.47% |
| Cc1ccc(-n2nnnc2SCC(=O)Nc2ccccc2-c2ccccc2)cc1C | -2.36% |
| CN(CC(=O)Nc1cccc2ccccc12)C(=O)/C=C/c1cccs1 | 16.9% |
| Cc1cc(C(=O)Nc2sc3c(c2C#N)CCCC3)no1 | 8.77% |
| COc1ccc(-n2c(COc3cccc4cccnc34)nnc2SCC(=O)O)cc1 | -1.59% |
| CNC(=O)Nc1cccc(-c2ccnc(C)n2)c1 | 0.72% |
| Cc1oc2c(CN3CCCC3)c(O)ccc2c(=O)c1-c1ccc(Br)cc1 | 17.5% |
| Cc1ccc([N+](=O)[O-])cc1/C=N/Nc1nnnn1-c1ccccc1 | -4.44% |
| Cc1ccc(C(=O)Nc2nc(=O)n(C(=O)c3ccccc3C)s2)cc1 | 4.83% |
| O=C(O)c1c2c(nc3ccc(S(=O)(=O)N4CCC(C(=O)NC5CCCC5)CC4)cc13)CCCCC2 | 26.5% (active) |
| CCOP(=O)(OCC)c1nc(-c2ccc(Cl)cc2Cl)oc1N1CCCCC1 | 10.7% |
| COc1ccc(N=CC2=C(O)CC(C)(C)CC2=O)cc1 | 13.6% |
| Cc1nn(-c2ccccc2)c(C)c1/C=N/NC(=O)c1cc(C23CC4CC(CC(C4)C2)C3)[nH]n1 | 8.14% |
| O=C(Cn1nnc(-c2ccccc2)n1)N/N=C/c1cccc([N+](=O)[O-])c1O | 7.92% |
| N/C(=N\OC(=O)Cc1ccccc1[N+](=O)[O-])c1ccccn1 | -2.27% |
| Cc1nc(SCc2ccccc2C)n[nH]1 | -7.66% |
| Cc1cccc(/C=N/NC(=O)c2cc(-c3cccnc3)nc3ccccc23)c1 | 5.37% |
| CC1=CC(C)(C)NC(=S)N1c1ccccc1C | 0.18% |
| COCCN(C(=O)c1csnn1)C(C(=O)NC1CCCCC1)c1sccc1C (stereo unspecified) | 21.1% |
| Cc1ccnc2nc(C(=O)Nc3ccc(S(=O)(=O)N4CCCC4)cc3)nn12 | -4.02% |

— PubChem BioAssay AID1445 (SRMLSC, 2008)
